# Source: PubChem
# Hits are enriched below; roughly 4.6% of the tested compounds scored in any of these assays.
# Epigenetic reg: regulators of epigenetic silencing causing reporter derepression in mouse cells | murine LDR cells, GFP reporter derepression, 30 h | Potency, µM (top dose mostly 53.9 µM), actives largely listed as activators | 280,000 tested, 0.2% active; active = well fitted activation curve with a large enough effect; note: nearly all actives have a fitted effect of over 60% in size
#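 Reporter derepression read as number of fluorescent GFP-positive objects, 20-120 um in size, counted by laser-scanning cytometer. Mouse LDR line with an epigenetically silenced CMV-GFP locus; compound incubation 30 h, 37 C.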
# D1 potentiator: potentiators of human D1 dopamine receptor; potentiation, % at 10 µM; HEK293 TREx D1 cells, calcium flux, dopamine EC20 potentiation; 360,000 tested, 0.036% active; AID 504651; in the data active = potentiation above about 30%
# D1 agonist: activates the human D1 dopamine receptor; P21728; HEK293 T-REx D1 cells, calcium flux, agonist mode; activation, % at 2 µM; 360,000 tested, 1% active; AID 504660
#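 Inducible HEK293 T-REx D1 cells, force-coupled to calcium signalling, were plated at 4000 cells/well with tetracycline and held overnight at 30 C. After no-wash calcium dye loading, compound-evoked calcium rise over 180 s flagged agonists.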
# TRHR ag: TRH receptor (human) agonism; P34981; TRHR cells, calcium flux fluo-8, FDSS agonist mode; activation, % at 2 µM; 360,000 tested, 0.18% active
# Target sequence (P34981 whole entry, looked up): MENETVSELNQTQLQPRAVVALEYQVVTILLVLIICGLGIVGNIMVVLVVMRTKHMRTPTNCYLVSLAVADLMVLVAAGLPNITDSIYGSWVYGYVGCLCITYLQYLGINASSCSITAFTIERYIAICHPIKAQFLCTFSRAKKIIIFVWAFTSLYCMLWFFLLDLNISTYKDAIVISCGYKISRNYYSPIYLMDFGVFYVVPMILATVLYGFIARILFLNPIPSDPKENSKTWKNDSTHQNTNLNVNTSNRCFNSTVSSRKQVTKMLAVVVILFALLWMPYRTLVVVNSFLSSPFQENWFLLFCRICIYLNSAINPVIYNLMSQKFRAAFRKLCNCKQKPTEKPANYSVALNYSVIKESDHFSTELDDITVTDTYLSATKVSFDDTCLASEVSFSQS
#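 TRHR-expressing cells loaded with fluo-8 calcium dye; 23 nL library compound pin-transferred, kinetic FDSS fluorescence (Ex 480/Em 530) recorded about 180 s for agonist-induced calcium release, before a 10 nM TRH EC20 addition for potentiator mode.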
# D1 antagonist: human D1 dopamine receptor antagonism | P21728 | HEK293 TREx D1 cells, calcium flux, dopamine EC80; hits give low values | activity change, negative = inhibition, % at 10 µM | 360,000 tested, 3.2% active | AID 504652; in the data active = activity change below about -30%
#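 Allosteric or orthosteric antagonism assessed as attenuation of the calcium response to EC80 dopamine, added 180 s after compound, in induced HEK293 Trex D1 cells loaded with no-wash calcium dye.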
# TRHR enhancer: TRH receptor (human) allosteric enhancement; TRHR cells, fluo-8 calcium fluorescence, EC20 TRH enhancement; enhancement, % at 2 µM; 360,000 tested, 0.66% active; in the data active = enhancement above about 30%
#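 Enhancer read-out: after compound pinning and an initial kinetic agonist-mode read, an EC20 of TRH (10 nM final) was injected and fluo-8 calcium signal (Ex 480/Em 530) followed at 1 s/cycle for 100 cycles in TRHR-expressing cells.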
# Numbers stand for hits; 0 = inactive; - = not tested or not shown. Cut-off read from the data, not from the text of the source, unless noted: active = activation above about 30%; inactive = the rest.
SMILES,Epigenetic reg,D1 potentiator,D1 agonist,TRHR ag,D1 antagonist,TRHR enhancer
Cc1cc(C)c2c(C)c(C(=O)NCc3ccncc3)oc2c1,0,0,0,0,-43.8,0
Cc1ccc(-c2noc(CCCC(=O)N3CCOCC3)n2)cc1,0,0,0,0,0,0
CCOC(=O)COc1cc(C)c(Cl)cc1C(=O)c1ccn2nc(-c3ccc(OC)cc3)cc2n1,0,0,0,0,0,0
CCCN(CCC)C[C@@H]1CCCCN1CCNC(=O)N1c2ccccc2C(=O)Nc2cccnc21,0,-,-,-,-,-
CCOC(=O)/C=C/C(=O)Nc1ccc(-c2nnc3n2CCCCC3)cc1,-,0,0,0,0,0
Cc1ccc(NC(=O)CN2C(=O)c3cccnc3Sc3ccccc32)cc1C,0,0,0,0,0,33
CC(C)(C)OC(=O)N1CCC(c2c(C(=O)NCc3cccc(Cl)c3)cnn2-c2ccc(F)cc2)CC1,0,0,0,0,-43,0
CN(C)N1C(N)=C(C#N)C(c2cccs2)C2=C1CCCC2=O (centres undefined),0,0,0,0,0,0
O=C(Cn1cc(S(=O)(=O)Cc2cccc(Cl)c2)c2ccccc21)NCCc1ccccc1,0,0,0,0,0,0
Cc1nn2c(=O)cc(COC(=O)COc3ccccc3C)nc2s1,0,0,0,0,0,0
COc1ccc(NC(C)=O)cc1NC(=O)CCn1c(=O)sc2ccccc21,0,0,0,0,0,0
CN(CCOc1ccc(Cl)cc1)CC(O)c1ccccc1 (centres undefined),-,0,33.3,0,0,0
O=C(NCCN1CCCCC1)c1ccc(-n2c(=O)c(=O)[nH]c3ccccc32)cc1,0,-,-,-,-,-
COc1ccc(S(=O)(=O)NCC(c2ccc3c(c2)OCO3)N2CCOCC2)cc1 (centres undefined),-,0,0,0,0,0
Cc1cc2c(s1)c1cnn(Cc3c(F)ccc(F)c3F)c(=O)c1n2C,-,0,0,0,0,0
COc1ccc(CCNC(=O)c2c(C)noc2C)cc1,0,0,0,0,-42.9,0
CCCCc1ccc(N/C(N)=N/c2nc(C)cc(C)n2)cc1,0,0,64,0,0,0
Cc1nc2ncnn2c(N2CCN(C(=O)c3cccc(F)c3)CC2)c1Cc1ccccc1,0,0,0,0,-91.1,0
Cc1cc2c(s1)c1cnn(Cc3ccccc3C)c(=O)c1n2C,-,0,0,0,0,0
CC(=O)N1CCN(C(=O)c2cccc(S(=O)(=O)N3CCN(c4ccc(F)cc4)CC3)c2)CC1,-,0,53,0,0,0
CCN(Cc1ccccc1)C(=O)c1cccc(S(=O)(=O)N2CCN(c3ccccc3)CC2)c1,-,0,0,0,0,0
N#CC(C#N)=C1C=CC=CN1/C(=C\c1ccco1)C(=O)c1ccccc1,0,0,0,0,-75.4,0
CCOCCCNC(=S)N1CCN(c2nc(-c3ccccc3)cs2)CC1,-,0,0,0,0,0
O=C(NC(=S)Nc1ccccc1Br)c1ccc2c(c1)OCO2,-,0,0,0,0,0
CCOc1ccc(C(=O)OCc2cc(=O)n3cc(C)sc3n2)cc1,0,0,0,0,0,0
SMILES,Epigenetic reg,D1 potentiator,D1 agonist,TRHR ag,D1 antagonist,TRHR enhancer
CC(C)Sc1oc(-c2ccco2)nc1S(=O)(=O)c1ccccc1,0,0,0,0,-48,0
Cc1oc2c(C)c(O)ccc2c(=O)c1-c1cnn(-c2ccccc2)c1,0,0,0,0,-37,0
CCOC(=O)c1ccc(CN(Cc2ccc(Cl)cc2Cl)S(=O)(=O)c2ccc(F)c(C)c2)cc1,0,0,44.5,0,-31.7,0
COC(=O)c1sc(N)c(C(=O)OC)c1COC(=O)CNS(=O)(=O)c1cccc(C#N)c1,0,0,0,0,-33,0
Cc1cc(C)n2nc(SCc3cccc(S(=O)(=O)N(C)C)c3)nc2n1,-,0,0,0,0,0
CC(C)c1ccc(S(=O)(=O)N2CCN(C(=O)c3cccc(F)c3)CC2)cc1,0,0,0,0,-68,0
CN(CCOc1ccccc1)C(=O)c1cc(S(=O)(=O)N2CCOCC2)ccc1Cl,-,0,0,0,0,0
O=C(NCc1ccc(F)cc1)c1c(O)nc2ccccn2c1=O,0,0,0,0,0,0
COc1ccccc1N1CCN(S(=O)(=O)/C=C/c2ccccc2)CC1,0,0,0,0,-37,0
NS(=O)(=O)c1ccc(CCNC(=O)C2CCN(S(=O)(=O)c3c(Cl)cccc3Cl)CC2)cc1,0,0,0,0,0,36
COc1ccc(S(=O)(=O)c2c(Nc3c(C)cccc3C)sc(C(=O)c3ccc(F)cc3)c2N)cc1,0,0,52.2,0,0,0
COCCNC(=S)NC1CC2CCCC(C1)N2Cc1cccs1 (centres undefined),0,0,0,0,0,0
CCc1cccc(NC(=O)C(Cc2ccccc2)NS(=O)(=O)c2ccc3c(c2)c(=O)n(C)c(=O)n3C)c1 (centres undefined),0,0,0,0,0,0
COc1ccccc1N1CCN(CCCCNC(=O)c2ccc3ccccc3c2)CC1,0,0,0,0,-54,0
CCOc1ccc(NC(=O)N2CCN(Cc3ccc4c(c3)OCO4)CC2)cc1,0,0,0,0,-78,0
CN1CCN(C(=O)C2=C[C@@H](c3csc4ccccc34)C[C@@H](OCc3ccc(CO)cc3)O2)CC1,0,0,41,0,0,0
CN(c1ccc(C(=O)NCCSCc2ccc(Cl)cc2)cc1)S(=O)(=O)c1ccccc1,0,0,38.8,0,0,0
O=C(O)c1ccccc1-c1ccccc1C(=O)Nc1ccc(-c2nc3cc(Cl)ccc3o2)cc1,0,0,0,0,-30.5,0
COc1ccc(-c2cn3c(n2)sc2cc(C(=O)Nc4cccc(SC)c4)ccc23)cc1,0,0,0,0,0,0
CC(OC(=O)CCCN=C1NS(=O)(=O)c2ccccc21)C(=O)c1ccccc1 (centres undefined),-,0,44.9,0,0,0
C[C@@](Cc1ccccc1)(C(=O)O)N1C(=O)c2ccc(C(=O)O)cc2C1=O,-,0,0,0,0,0
CCC(=O)N1c2ccc(S(=O)(=O)NCCc3ccc(C)cc3)cc2CC1C (centres undefined),-,0,0,0,0,0
O=C(NCc1cccnc1)c1ccc(Br)o1,-,0,0,0,-32,0
COc1ccc(OC)c(Nc2ncnc3c2cnn3-c2cccc(Cl)c2)c1,0,0,0,0,0,0
COc1ccc(C(=O)C2CCCN(Cc3c(O)cccc3OC)C2)cc1OC (centres undefined),-,0,0,0,0,0
Cc1cccc(NC(=O)CCCCCN2C(=O)c3ccccc3C2=O)n1,0,0,0,0,0,0
O=S(=O)(Nc1ccc(Cl)cn1)c1ccc(Cl)cc1,0,0,0,0,0,0
O=C(CCc1ccccc1)N/N=C/c1cc(Br)ccc1O,0,0,0,0,-43.3,0
NC1=NC2(CCCCC2)N=C(Nc2ccc(Br)cc2)N1,0,0,0,0,-37,0
CCOc1ccc(NS(=O)(=O)c2ccc(C(=O)NCC(c3ccco3)N(C)C)cc2)cc1 (centres undefined),-,0,69.6,0,0,0
